In ChEMBL document CHEMBL3988442, “University of Dundee, Small-Polar-MMV Screening Library” (2021) one finds Percent Effect data, which are given here for 13 molecules.

Structures are written as SMILES. For some of these results: Potency and affinity values are given separately.

Set-up in all cases: scale not given: direction of the effect not stated beside the values
The target of test [1] is AMP-activated protein kinase, AMPK (Homo sapiens) (UniProt P54646+O43741+P54619+Q9UGJ0+Q9Y478+Q13131+Q9UGI9). Kind of test: AMP-dependent Kinase enzyme assay. An in vitro enzyme assay that detects ADP turnover that is directly proportional to AMPK activity. This uses naive AMPK that is activated during the assay with MK-8722. It counts as functional. The settings on record: 30 µM.

The target in test [2] is Protein translocase subunit SecA (Escherichia coli (strain K12)) (UniProt P10408). The test can be described thus: Assay to Identify E. coli SecA ATPase Inhibitors. It counts as functional. To be noted: 30 µM.
Chain of Protein translocase subunit SecA (Escherichia coli (strain K12)) (P10408 whole entry): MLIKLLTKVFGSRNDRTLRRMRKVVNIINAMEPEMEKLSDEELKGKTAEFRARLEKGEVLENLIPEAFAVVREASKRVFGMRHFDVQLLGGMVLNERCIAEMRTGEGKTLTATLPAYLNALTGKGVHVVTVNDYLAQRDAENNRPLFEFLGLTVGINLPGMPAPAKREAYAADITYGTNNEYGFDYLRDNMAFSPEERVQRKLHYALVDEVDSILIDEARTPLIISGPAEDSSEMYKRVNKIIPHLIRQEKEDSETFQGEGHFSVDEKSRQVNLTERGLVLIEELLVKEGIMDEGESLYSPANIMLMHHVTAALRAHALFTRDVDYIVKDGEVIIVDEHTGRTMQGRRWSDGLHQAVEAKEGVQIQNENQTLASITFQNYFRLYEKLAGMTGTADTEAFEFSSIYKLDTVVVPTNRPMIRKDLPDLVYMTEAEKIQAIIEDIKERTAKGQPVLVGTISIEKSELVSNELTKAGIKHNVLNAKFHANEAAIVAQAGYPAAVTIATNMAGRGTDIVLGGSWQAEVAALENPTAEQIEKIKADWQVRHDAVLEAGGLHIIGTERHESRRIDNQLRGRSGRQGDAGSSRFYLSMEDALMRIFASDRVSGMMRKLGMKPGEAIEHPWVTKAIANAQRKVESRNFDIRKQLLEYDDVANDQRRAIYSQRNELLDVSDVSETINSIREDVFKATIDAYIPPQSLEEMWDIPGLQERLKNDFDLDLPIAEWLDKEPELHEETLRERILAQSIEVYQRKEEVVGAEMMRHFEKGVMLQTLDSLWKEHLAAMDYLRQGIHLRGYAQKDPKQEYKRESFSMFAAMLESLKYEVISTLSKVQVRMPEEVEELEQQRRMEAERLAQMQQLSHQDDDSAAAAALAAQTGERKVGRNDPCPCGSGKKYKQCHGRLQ
For test [3], the target named is T1, Ubiquitin-activating enzyme e1, putative (Leishmania donovani (strain BPK282A1)) (UniProt E9BSI1).
T1 sequence (whole entry): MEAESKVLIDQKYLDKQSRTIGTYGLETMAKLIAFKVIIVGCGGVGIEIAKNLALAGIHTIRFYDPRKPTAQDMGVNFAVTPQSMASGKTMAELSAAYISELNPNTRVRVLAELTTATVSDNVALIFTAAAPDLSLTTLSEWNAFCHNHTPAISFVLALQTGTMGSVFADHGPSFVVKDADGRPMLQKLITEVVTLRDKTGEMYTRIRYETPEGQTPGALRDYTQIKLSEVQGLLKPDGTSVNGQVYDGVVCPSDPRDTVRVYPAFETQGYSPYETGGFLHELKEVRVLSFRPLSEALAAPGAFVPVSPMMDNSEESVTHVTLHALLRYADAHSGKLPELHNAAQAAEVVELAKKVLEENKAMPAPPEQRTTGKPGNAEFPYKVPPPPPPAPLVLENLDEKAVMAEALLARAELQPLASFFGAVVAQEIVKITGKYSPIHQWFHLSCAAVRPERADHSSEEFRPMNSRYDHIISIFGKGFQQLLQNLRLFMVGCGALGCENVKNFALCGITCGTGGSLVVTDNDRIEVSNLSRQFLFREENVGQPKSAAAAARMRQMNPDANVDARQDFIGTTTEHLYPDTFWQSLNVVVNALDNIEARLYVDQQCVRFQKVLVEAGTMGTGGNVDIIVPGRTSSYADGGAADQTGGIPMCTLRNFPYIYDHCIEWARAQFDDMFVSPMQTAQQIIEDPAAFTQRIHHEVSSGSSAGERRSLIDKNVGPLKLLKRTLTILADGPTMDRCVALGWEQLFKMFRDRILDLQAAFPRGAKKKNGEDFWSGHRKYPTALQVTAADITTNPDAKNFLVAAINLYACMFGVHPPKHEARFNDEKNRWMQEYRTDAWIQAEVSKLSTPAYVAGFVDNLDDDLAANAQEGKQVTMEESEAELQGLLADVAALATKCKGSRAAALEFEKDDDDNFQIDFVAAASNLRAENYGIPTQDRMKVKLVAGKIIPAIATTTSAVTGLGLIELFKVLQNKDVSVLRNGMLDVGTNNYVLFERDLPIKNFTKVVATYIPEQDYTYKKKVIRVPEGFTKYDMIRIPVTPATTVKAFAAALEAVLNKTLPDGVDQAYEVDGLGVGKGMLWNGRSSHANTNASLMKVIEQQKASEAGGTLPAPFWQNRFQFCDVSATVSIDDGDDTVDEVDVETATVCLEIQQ
The test can be described thus: Leishmania donovani Ubiquitin Activating Enzyme (LdE1). It counts as functional. To be noted: 30 µM.

In test [4] the target is Sialic acid-binding Ig-like lectin 9 (Homo sapiens) (UniProt Q9Y336). Kind of test: Hs-Siglec9 ALPHAscreen SOP 20170721. The settings on record: 10 µM. A general note: In Alpha technology, singlet oxygen from a donor bead excites a nearby acceptor bead.
Chain of Sialic acid-binding Ig-like lectin 9 (Homo sapiens) (Q9Y336 whole entry): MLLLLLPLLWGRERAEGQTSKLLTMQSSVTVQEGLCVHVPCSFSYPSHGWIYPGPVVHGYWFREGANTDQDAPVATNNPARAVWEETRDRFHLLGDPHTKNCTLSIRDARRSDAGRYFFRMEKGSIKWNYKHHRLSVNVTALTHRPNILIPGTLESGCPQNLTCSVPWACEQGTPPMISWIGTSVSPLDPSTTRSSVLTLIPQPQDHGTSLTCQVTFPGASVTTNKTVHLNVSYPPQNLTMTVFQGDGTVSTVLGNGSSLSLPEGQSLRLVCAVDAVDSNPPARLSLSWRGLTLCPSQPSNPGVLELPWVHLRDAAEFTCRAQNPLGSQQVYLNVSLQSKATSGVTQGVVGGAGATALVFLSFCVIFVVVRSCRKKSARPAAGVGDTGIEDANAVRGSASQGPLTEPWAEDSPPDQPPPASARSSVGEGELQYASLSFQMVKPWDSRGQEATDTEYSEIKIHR
The subject of another test is Trypanosoma cruzi. The test can be described thus: Trypanosoma cruzi phosphomannomutase and mannose-1-phosphate guanylyltransferase assay. In kind it is functional. The settings on record: 10 µM.
Test [5] concerns the target T2, Arginase-2, mitochondrial (Homo sapiens) (UniProt P78540).
T2 sequence (whole entry): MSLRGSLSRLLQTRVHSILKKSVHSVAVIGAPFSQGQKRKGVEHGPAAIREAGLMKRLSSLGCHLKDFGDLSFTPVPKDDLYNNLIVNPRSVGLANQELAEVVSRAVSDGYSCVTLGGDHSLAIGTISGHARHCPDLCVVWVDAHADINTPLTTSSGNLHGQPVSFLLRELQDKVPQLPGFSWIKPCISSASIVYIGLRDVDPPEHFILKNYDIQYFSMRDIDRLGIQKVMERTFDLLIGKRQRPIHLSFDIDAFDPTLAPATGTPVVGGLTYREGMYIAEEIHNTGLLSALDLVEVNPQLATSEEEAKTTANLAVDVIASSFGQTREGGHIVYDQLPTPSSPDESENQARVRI
The test can be described thus: in vitro enzyme assay to detect the production of urea directly proportional to the activity of Arginase II. Further: in the data most compounds retested in dose-response had high values. To be noted: 33.3 µM. In kind it is functional.

The target in test [6] is T3, Proteasome subunit beta (Trypanosoma cruzi) (UniProt O96673).
T3 sequence (whole entry): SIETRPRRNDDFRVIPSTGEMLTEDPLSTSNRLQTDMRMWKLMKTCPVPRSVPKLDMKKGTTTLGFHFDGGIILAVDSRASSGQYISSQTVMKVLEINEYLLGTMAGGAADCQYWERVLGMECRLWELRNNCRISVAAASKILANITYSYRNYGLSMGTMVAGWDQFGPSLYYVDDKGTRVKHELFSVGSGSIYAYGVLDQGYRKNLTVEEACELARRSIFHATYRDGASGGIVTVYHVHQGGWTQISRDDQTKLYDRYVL
The test can be described thus: Trypanosoma cruzi proteasome chymotrypsin-like activity (TcProtChymo) assay. Further: in the data most compounds retested in dose-response had high values. To be noted: 9.37 µM. In kind it is functional.

The species named for another test is Homo sapiens. The test can be described thus: To identify inhibition of the IFN signalling (Jak-Stat) pathway via expression of an eGFP reporter gene under the control of an IFN-stimulated response element (ISRE) containing MxA promoter. It counts as functional. To be noted: 30 µM. On the technique in general: A reporter such as luciferase makes a cellular process visible.

Test [7] addresses T4, Tyrosyl-tRNA synthetase, putative (Trypanosoma cruzi (strain CL Brener)) (UniProt Q4DSP6).
T4 sequence (whole entry): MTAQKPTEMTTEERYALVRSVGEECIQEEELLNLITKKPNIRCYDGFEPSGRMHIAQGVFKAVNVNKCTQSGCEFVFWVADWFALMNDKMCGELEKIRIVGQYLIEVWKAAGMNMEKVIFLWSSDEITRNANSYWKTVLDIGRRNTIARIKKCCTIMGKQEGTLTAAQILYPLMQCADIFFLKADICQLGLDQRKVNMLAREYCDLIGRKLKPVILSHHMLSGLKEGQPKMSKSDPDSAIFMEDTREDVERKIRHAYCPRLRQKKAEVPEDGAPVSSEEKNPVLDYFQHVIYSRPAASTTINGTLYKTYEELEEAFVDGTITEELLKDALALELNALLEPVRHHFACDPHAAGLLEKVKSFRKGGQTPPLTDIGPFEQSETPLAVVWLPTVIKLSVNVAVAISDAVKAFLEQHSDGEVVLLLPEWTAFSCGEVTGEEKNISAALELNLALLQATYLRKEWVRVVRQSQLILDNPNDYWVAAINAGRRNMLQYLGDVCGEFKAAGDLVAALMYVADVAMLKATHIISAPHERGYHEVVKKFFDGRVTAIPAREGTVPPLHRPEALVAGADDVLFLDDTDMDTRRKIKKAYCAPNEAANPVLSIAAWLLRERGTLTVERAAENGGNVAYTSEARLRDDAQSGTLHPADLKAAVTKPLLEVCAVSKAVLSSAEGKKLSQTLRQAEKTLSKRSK
The test can be described thus: Trypanosoma cruzi tyrosyl tRNA synthetase (TcYRS) _High Tyrosine SOP. Further: in the data most compounds retested in dose-response had high values. To be noted: 30 µM. In kind it is functional.

The target in test [8] is T4, Tyrosyl-tRNA synthetase, putative (Trypanosoma cruzi (strain CL Brener)). The test can be described thus: Trypanosoma cruzi tyrosyl tRNA synthetase (TcYRS) SOP. It counts as functional. To be noted: 30 µM.
In test [9] the target is Chromo domain-containing protein 1 (Saccharomyces cerevisiae (strain ATCC 204508 / S288c) (Baker's yeast)) (UniProt P32657). Kind of test: ScCHD-1 Enzyme Inhibition Assay. Further: in the data most compounds retested in dose-response had high values. It counts as functional. The settings on record: 30 µM.
Chain of Chromo domain-containing protein 1 (Saccharomyces cerevisiae (strain ATCC 204508 / S288c) (Baker's yeast)) (P32657 whole entry, the tested form may be a part): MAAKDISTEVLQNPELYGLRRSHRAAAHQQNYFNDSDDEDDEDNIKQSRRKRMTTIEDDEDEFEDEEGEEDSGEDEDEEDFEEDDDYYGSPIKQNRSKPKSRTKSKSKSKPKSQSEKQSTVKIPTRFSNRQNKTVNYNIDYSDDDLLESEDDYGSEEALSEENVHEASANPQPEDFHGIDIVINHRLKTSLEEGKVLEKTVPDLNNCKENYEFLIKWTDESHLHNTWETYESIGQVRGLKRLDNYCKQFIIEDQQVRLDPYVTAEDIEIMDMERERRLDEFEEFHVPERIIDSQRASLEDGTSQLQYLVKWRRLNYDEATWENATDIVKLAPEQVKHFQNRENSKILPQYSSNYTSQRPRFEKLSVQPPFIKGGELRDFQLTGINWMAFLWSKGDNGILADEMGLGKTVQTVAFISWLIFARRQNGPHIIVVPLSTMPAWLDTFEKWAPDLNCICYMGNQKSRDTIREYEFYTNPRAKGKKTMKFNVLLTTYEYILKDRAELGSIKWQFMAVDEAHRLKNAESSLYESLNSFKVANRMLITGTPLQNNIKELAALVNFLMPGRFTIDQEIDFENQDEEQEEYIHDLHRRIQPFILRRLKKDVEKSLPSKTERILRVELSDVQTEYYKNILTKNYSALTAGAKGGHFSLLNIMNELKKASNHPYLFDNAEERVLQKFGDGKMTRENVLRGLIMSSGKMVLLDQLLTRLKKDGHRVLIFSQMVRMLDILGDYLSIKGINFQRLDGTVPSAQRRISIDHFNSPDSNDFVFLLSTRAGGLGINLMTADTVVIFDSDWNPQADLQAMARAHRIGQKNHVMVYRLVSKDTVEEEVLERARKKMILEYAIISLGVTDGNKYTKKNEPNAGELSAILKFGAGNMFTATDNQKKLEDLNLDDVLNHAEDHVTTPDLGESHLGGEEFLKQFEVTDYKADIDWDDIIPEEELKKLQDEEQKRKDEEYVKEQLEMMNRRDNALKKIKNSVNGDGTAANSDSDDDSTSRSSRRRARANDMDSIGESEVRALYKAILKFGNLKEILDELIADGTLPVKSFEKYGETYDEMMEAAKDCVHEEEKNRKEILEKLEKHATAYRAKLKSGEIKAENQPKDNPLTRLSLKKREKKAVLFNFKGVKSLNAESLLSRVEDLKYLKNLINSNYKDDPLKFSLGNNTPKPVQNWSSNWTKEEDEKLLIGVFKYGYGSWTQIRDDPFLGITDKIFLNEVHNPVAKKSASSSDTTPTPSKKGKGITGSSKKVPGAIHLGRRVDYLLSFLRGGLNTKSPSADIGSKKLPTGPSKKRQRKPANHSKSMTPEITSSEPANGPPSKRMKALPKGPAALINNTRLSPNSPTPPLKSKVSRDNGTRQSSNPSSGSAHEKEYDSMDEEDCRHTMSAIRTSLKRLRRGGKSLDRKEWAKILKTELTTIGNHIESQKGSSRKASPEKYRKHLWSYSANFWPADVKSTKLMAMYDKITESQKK

As to `c1ccc(OCCNC2=NCCCN2)cc1`, the Percent Effect in [1] is -8.51%.
`CCOc1ncccc1NC(=O)NC1CCCN(c2ncccn2)C1` (stereo not drawn): the Percent Effect in [2] is 0.363%; in test [3], 23.4%; in [4], 1.83%; with Trypanosoma cruzi, 4.66%; in [5], -8.4%; in test [6], 13.3%. Besides, the Percent Effect is 8.06% in the test filed under Homo sapiens, 11.8% in test [7], 30.6% in [8] and -4.97% in test [9].
With `Cc1ccc(F)cc1S(=O)(=O)NCc1cccnc1N(C)C`, the Percent Effect in test [2] was 2.25%; in test [3] it was 20.8%; in test [4], -2.76%; with Trypanosoma cruzi, -0.373%; in test [5] it was -5.53%; in [6], 14.7%. For the same molecule, the Percent Effect was 26.1% in the test filed under Homo sapiens, 7.84% in test [7], 21.2% in test [8] and -8.95% in [9].
As for `Cc1ncoc1C(=O)N1CCn2c(COCC3CC3)cnc2C1C` (stereo not drawn), the Percent Effect in test [2] was -6.41%; in test [3], 9.09%; in test [4], -3.19%; in the test on Trypanosoma cruzi, 0.487%; in test [5], -0.81%; in test [6], 10.2%. In addition, the Percent Effect in the test filed under Homo sapiens was -4.92%; in test [7], 7.89%; in test [8] it was 12.8%; in test [9], -2.4%.
`CCc1cc(O)nc(C2CCCN2C(=O)c2cccnc2)n1` (stereo not drawn): the Percent Effect in [2] is 5.68%; in test [3] it was 14.7%; in test [4], -8.39%; in the test on Trypanosoma cruzi it was -6.71%; in test [5], 3.1%; in test [6], 15.1%. Moreover, the Percent Effect is 13% in the test filed under Homo sapiens, 0% in [7], 5% in test [8] and -14.4% in test [9].
For the molecule `CC(C)(O)CN1CCN(C(=O)c2cccnc2O)CC1`, the Percent Effect was -2.01% in test [2]; -2.56% in test [3]; 5.77% in [4]; 7.98% in the test on Trypanosoma cruzi; 2.46% in [5]; 9.13% in test [6]. For the same molecule, the Percent Effect in the test listed under Homo sapiens was -4.14%; in test [7] it was 1.44%; in test [8], 1.21%; in [9], -0.501%.
As for `Cc1cc(C)c2[nH]c(C(=O)NCCN3CCOC3=O)c(C)c2c1`, the Percent Effect in [1] turned out to be 16.4%.
The same measure, in the same setting: the result for `CCCn1nnnc1COC(=O)C1COc2ccccc2O1` (stereo not drawn) reads 3%.
As to `COc1cc(N2CCCC(c3nccn3Cc3cscn3)C2)nc(N)n1` (stereo not drawn), the Percent Effect in test [2] is -4.57%; in test [3], 5.41%; in test [4], 16.6%; in the test on Trypanosoma cruzi, 6.89%; in [5], -22.7%; in [6], 15.1%. Moreover, the Percent Effect in the test listed under Homo sapiens was 25.7%; in test [7] it was 6.92%; in test [8], 14.6%; in test [9] it was -3.5%.
For `Cc1noc(Cl)c1CCC(=O)N1CCc2sccc2C1`, the Percent Effect in test [2] was -5.38%; in [3] it was 18.7%; in test [4], 4.18%; in the test with Trypanosoma cruzi, 0.201%; in test [5] it was -2.22%; in test [6], 22.8%. Moreover, the Percent Effect in the test listed under Homo sapiens was 25.1%; in test [7], 5.79%; in [8], 17.9%; in test [9], -10.9%.
In the case of `CCc1nc(C2CCCN2C(=O)CCCn2cccn2)no1` (stereo not drawn), the Percent Effect is -1.9% in test [2]; 5.2% in test [3]; 9.24% in [4]; 4.66% in the test on Trypanosoma cruzi; 8.4% in [5]; 8.25% in [6]. In addition, the Percent Effect in the test listed under Homo sapiens was 4.76%; in test [7], 1.96%; in test [8] it was 4.71%; in test [9], -9.39%.
Take `CN(Cc1noc(C2CC2)n1)C1CCN(Cc2ccncc2)C1` (stereo not drawn): the Percent Effect in test [2] was -0.687%; in [3], 20.5%; in test [4], -22.8%; in the test on Trypanosoma cruzi, 6.1%; in test [5] it was 7.38%; in test [6], 14.4%. Moreover, the Percent Effect was 12% in the test listed under Homo sapiens, 1.44% in test [7], 22.9% in test [8] and -9.5% in [9].
Consider `CN(C)S(=O)(=O)N1CCCC(c2cccc(Cc3ccccc3)n2)C1` (stereo not drawn), for which the Percent Effect in [2] is -0.482%; in [3], 6.67%; in [4], -7.39%; with Trypanosoma cruzi, -6.31%; in [5] it was -5.31%; in test [6], 14.4%. Also, the Percent Effect is 58.5% in the test listed under Homo sapiens, -5.29% in test [7], 0% in [8] and -8.36% in test [9].
